Reference: PubChem BioAssay AID1851 (National Center for Advancing Translational Sciences (NCATS), 2009)
About 4,000 (25%) of roughly 16,000 compounds were called active. About 26% were inconclusive and are not listed. The list is a sample of the results. Unmarked numbers belong to inactive results. Calls follow the shape of the dose curve; as a rule, active = well fitted curve in the direction sought with a large enough effect; inconclusive = small, poorly fitted or top-dose-only effect, or effect the other way; inactive = no such curve, though single readings can be large or run the other way.

Each molecule was assayed against Cytochrome P450 2C9 (Homo sapiens) (UniProt P11712) (assay: Cytochrome panel assay with activity outcomes). Details: recombinant CYP, pro-luciferin dealkylation, luminescence, p450-cyp2c9; series mostly up to 57.1 µM; activity, negative = inhibition: at the top concentration.
Chain of Cytochrome P450 2C9 (Homo sapiens) (P11712 whole entry, looked up): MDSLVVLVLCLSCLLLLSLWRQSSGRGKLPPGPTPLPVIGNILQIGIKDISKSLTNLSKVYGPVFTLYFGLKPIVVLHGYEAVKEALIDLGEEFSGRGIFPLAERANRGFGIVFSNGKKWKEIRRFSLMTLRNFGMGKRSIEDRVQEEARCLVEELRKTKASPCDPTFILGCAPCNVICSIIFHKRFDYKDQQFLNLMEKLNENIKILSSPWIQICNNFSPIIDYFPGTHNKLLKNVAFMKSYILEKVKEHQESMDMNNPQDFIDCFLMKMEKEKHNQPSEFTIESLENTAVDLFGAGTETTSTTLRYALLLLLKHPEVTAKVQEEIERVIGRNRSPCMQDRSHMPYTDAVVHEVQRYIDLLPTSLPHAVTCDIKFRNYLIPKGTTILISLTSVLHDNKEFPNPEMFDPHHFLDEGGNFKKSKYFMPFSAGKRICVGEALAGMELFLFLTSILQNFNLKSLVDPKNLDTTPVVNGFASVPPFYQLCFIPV
% is scaled to controls: 0 for no effect and ±100 for the full control effect.

Structure (SMILES) | activity, negative = inhibition | AC50
CCN1C(=O)[C@H]2[C@H]3[C@H](O)[C@H](O)C/C(=N/NC(=O)OCc4ccccc4)[C@H]3CC[C@@H]2C1=O | -10.2% [at 11.4 µM] | –
COC(=O)[C@@]1(Cc2ccc(F)cc2)[C@H]2c3cc(C(=O)N4CCCC4)n(Cc4ccc(C)o4)c3C[C@H]2CN1C(=O)c1ccccc1 | – | 3.98 µM (active)
CCCCCCCC/C=C\CCCCCCCC(=O)NCc1ccc(O)c(OC)c1 | -9.24% | –
CO[C@@H]1COC(=O)C/C=C\[C@@H](C)[C@H](OC)COC(=O)[C@@H](C)COC(=O)C/C=C\[C@H]1C | 11.9% [at 11.4 µM] | –
CCN(CC)C[C@@H](O)c1ccc2ccc3ccccc3c2c1 | -3.91% [at 11.4 µM] | –
CCCCCSc1nncc(=O)[nH]1 | – | 4.47 µM (active)
COc1cc(CC(=O)O)c(C(C)=O)cc1OC | 3.54% | –
COc1ccc(O)c(/C=N/NC(=O)CSc2nnc(C)n2-c2ccccc2)c1 | 16.8% | –
O=C(NNC(=O)c1cccnc1)Nc1cccc2ccccc12 | -16.4% | –
O=C(N/N=C/C=C/c1ccccc1)c1cc2c(ccc3ccccc32)o1 | -29.8% | –
C=C[C@@]1(C)CC(=O)[C@@]2(O)[C@@]3(C)[C@@H](O)CCC(C)(C)[C@@H]3[C@H](OC(=O)CCN(C)C)[C@H](OC(C)=O)[C@@]2(C)O1 | – | 0.126 µM (active)
CCOC(=O)CNS(=O)(=O)c1cc(-c2nn(C)c(=O)c3ccccc23)ccc1C | – | 0.316 µM (active)
O=C(Nc1ccccc1C(=O)Nc1ccc2c(c1)OCO2)c1ccco1 | – | 1.41 µM (active)
O=c1c(-c2cccs2)nc2cnc(Oc3ccccc3)nc2n1C1CC1 | – | 3.16 µM (active)
Cc1cccc(C(=O)NNC(=O)C2CCCO2)c1 (centres undefined) | -2.49% | –
O=C(c1ccccc1)c1nc2ccccc2n(CCCn2c(=O)c(C(=O)c3ccccc3)nc3ccccc32)c1=O | – | 0.2 µM (active)
COCCNc1ncnc2ccc(-c3ccoc3)cc12 | 0.323% [at 2.29 µM] | –
CCOC(=O)c1c(-c2cccc(C)c2)csc1NC(=O)c1c(-c2ccccc2)noc1C | -23% | –
COc1ccc(/C=N/NC(=O)c2ccccc2)cc1CN1CCN(c2ccc(F)cc2)CC1 | – | 11.2 µM (active)
C[C@@H](C(=O)NCc1ccccn1)[C@H]1C[C@]1(C)[C@H](NC(=O)OCc1ccccc1)c1ccccc1 | – | 10 µM (active)
O=C(O)C1(Nc2ccc(Cl)cc2)CCCC1 | -21.4% [at 11.4 µM] | –
COc1ccc(Oc2ncc3nc(-c4cccs4)c(=O)n(-c4ccccc4)c3n2)cc1 | -29.6% | –
S=c1nc[nH]c2c1ncn2Cc1ccco1 | 1.4% [at 11.4 µM] | –
C=CCN1C(=CCO)[C@H]2C[C@H]3[C@@H]1CC[C@@]31c3ccccc3N3C=C4[C@@H]5N(/C=C/2[C@H]31)c1ccccc1[C@]51CC[C@H]2[C@H]1C[C@@H]4/C(=C/CO)N2CC=C | 6.5% [at 25.6 µM] | –

Structure (SMILES) | activity, negative = inhibition | AC50
Cn1c(=O)c(-c2cccc(C#N)c2)nc2cnc(Oc3ccccc3)nc21 | 4.28% | –
Cn1cc([N+](=O)[O-])c(C(=O)Nc2cc(Oc3cccnc3)cc([N+](=O)[O-])c2)n1 | – | 5.62 µM (active)
CC(=O)NCCC(=O)Nc1sc2c(c1-c1nc3ccccc3[nH]1)CCCC2 | – | 11.2 µM (active)
OCCN(CCO)c1ncnc2nc[nH]c12 | 5.61% [at 11.4 µM] | –
Cc1n[nH]c(C)c1S(=O)(=O)N1CCC(C(=O)O)CC1 | -2.96% | –
CCC(C)NS(=O)(=O)c1ccc(OCC(=O)NCC2CCCO2)cc1 (centres undefined) | -20% | –
N#C/C(=C\c1ccc(O)c(O)c1)C(=O)NCCc1ccccc1 | -33.5% | –
CC(C)(Oc1ccc(Cl)cc1)C(=O)Nc1cccnc1 | – | 14.1 µM (active)
Cc1cc(NC(=O)CSc2n[nH]c(-c3cccs3)n2)no1 | – | 12.6 µM (active)
O=C(Nc1nnc(COc2ccc(Cl)cc2)s1)c1ccc([N+](=O)[O-])cc1 | 8.46% | –
Cc1cccc(Sc2c([N+](=O)[O-])ncn2C)n1 | – | inactive
COc1ccc(-c2nc3cnc(Nc4ccccc4)nc3n(CCC#N)c2=O)cc1 | 7.37% | –
COc1ccc(C(F)(F)F)cc1N/C=C\c1nnnn1-c1ccccc1 | – | 4.47 µM (active)
CCCc1c(OCCCOc2ccc(OCC(=O)O)cc2)ccc(C(C)=O)c1O | – | 10 µM (active)
COc1ccc(/C=N/NC(=O)CCCOc2ccc(Cl)cc2Cl)cc1[N+](=O)[O-] | – | 2.24 µM (active)
Cc1noc(C)c1-c1ccc2ncnc(N3CCN(C)CC3)c2c1 | -6.38% [at 2.29 µM] | –
COc1ccc(C(C(=O)Nc2ccc(F)cc2)N(C(=O)Cn2nnc3ccccc32)C2CC2)cc1 (centres undefined) | – | 12.6 µM (active)
Cc1ccc(C)c(N(CC(=O)NC2CCCC2)C(=O)c2cc3cc4cccc(C)c4nc3s2)c1 | – | 0.447 µM (active)
COc1ccccc1CNc1ccnc(-c2ccc3c(c2)OCO3)n1 | -27.5% [at 2.29 µM] | –
COc1cc2c3cc1Oc1cc(ccc1O)C[C@@H]1c4c(cc(OC)c(O)c4Oc4ccc(cc4)C[C@H]3[N+](C)(C)CC2)CC[N+]1(C)C | 4.34% [at 11.4 µM] | –
COC(=O)c1c(C)[nH]c(C)c1C(=O)c1ccccc1Cc1ccccc1 | -10.3% | –
Cc1ccc(OCC(O)Cn2c3ccccc3c3ccccc32)cc1 (centres undefined) | – | 4.47 µM (active)
CCOc1cc(C2NN=C(c3ccccc3)S2)ccc1OCc1ccccc1Cl (centres undefined) | – | 8.91 µM (active)
CC1(C)CCC(NC(=O)[C@H](N)CCC(=O)O)CC1 | -12.5% | –

Structure (SMILES) | activity, negative = inhibition | AC50
Br/C(=N\Nc1nn[nH]n1)c1ccncc1 | -3.74% [at 11.4 µM] | –
O=C(O)C[C@H](Cc1ccccc1)C(=O)O | -7.58% [at 11.4 µM] | –
CCCSc1nnc(CSc2nc3nc(C)cc(C)n3n2)o1 | -22.2% | –
O=c1c(-c2cccc(Cl)c2)nc2cncnc2n1C1CC1 | 20.6% | –
Oc1cc2c(cc1O)[C@H](c1ccccc1)CNCC2 | -1.38% | –
CCOC(=O)CCCN | 4.7% [at 11.4 µM] | –
COc1cccc(NC(=O)CSc2nnc(CN3CCOCC3)n2C)c1 | -27.8% | –
COCC(=O)N1CCC[C@@]2(CCN(c3ncccn3)C2)C1 | -23% | –
NCCCC(=O)O | -2.69% | –
Cc1cccc(C)c1NC(=O)C[N+](C)(C)C | -10.4% | –
COc1ccc(-n2c(=O)c(-c3cc(F)cc(F)c3)nc3cnc(N4CCOCC4)nc32)cc1 | – | inactive
Nc1nc2c(nc(Br)n2[C@@H]2O[C@H]3COP(=O)(O)O[C@@H]3[C@H]2O)c(=O)[nH]1 | -6.44% | –
CN(C)CCNc1oc(COc2ccc(Cl)cc2Cl)nc1C#N | 22.6% | –
COc1ccc(N2CCN(C(CNC(=O)C3CCCCC3)c3cccnc3)CC2)cc1 (centres undefined) | -14.1% | –
COCC(=O)N1CCC[C@@]2(CCN(C(c3ccccc3)c3ccccc3)C2)C1 | -20.6% | –
CC(C)Oc1ccc2ccccc2c1C=O | – | 10 µM (active)
CC(C)=CCC/C(C)=C/CO/N=C1/C[C@@H](O)[C@@H](O)[C@@H]2[C@@H]3C(=O)N(C[C@@H]4CCCO4)C(=O)[C@H]3CC[C@H]12 | 4.47% [at 11.4 µM] | –
CC1(C)OC(=O)N(Cc2ccco2)C1(C)O (centres undefined) | -21.2% | –
COc1ccc(-c2csc(NC(=O)CCn3cnc4ccccc4c3=O)n2)cc1OC | – | 1 µM (active)
CSC1(SC2=NCCN2)SC2(NCCN2)S1 | -10.8% [at 11.4 µM] | –
CC(=O)Nc1ccc2c(c1)OCCOCCOc1cc(NC(C)=O)ccc1OCCOCCOCCO2 | -15% | –
c1ccc2c(c1)nnn2CN1CCOCC1 | 15.8% [at 11.4 µM] | –
CN1CCN(c2nc(-c3cccc(C#N)c3)nc3ccccc23)CC1 | -2.12% [at 2.29 µM] | –
CNc1cc(CSC)nc(SCc2ccc(Cl)c(Cl)c2)n1 | – | 8.91 µM (active)

Structure (SMILES) | activity, negative = inhibition | AC50
Cc1ccc([N+](=O)[O-])cc1NC(=S)NC(=O)C(C)(C)C | – | 0.708 µM (active)
Cc1nc(SCC(=O)Nc2ccc3c(c2)OCCO3)c2oc3ccccc3c2n1 | – | 2 µM (active)
C[C@@H](c1ccccc1)N1C(=O)[C@H]2[C@@H]3[C@H](O)C=CC(=O)[C@H]3CC[C@H]2C1=O | 3.06% [at 11.4 µM] | –
COc1ccc(C2/C(=C(/O)c3ccccc3)C(=O)C(=O)N2CC(C)O)c(OC)c1 (centres undefined) | -19.1% | –
Cn1c(OCc2ccc3c(c2)OCO3)nc2c1c(=O)n(Cc1ccc(Cl)c(Cl)c1)c(=O)n2C | – | 2.51 µM (active)
O=C(c1cnccn1)N1CCC[C@@]2(CCN(c3ncccn3)C2)C1 | 14.7% | –
CCOC(=O)c1c(C(C)(C)C)oc2ccc(O)cc12 | – | 20 µM (active)
CC#C[C@]1(O)CC[C@H]2[C@@H]3CCC4=CC(=O)CCC4=C3[C@H](c3ccc(N(C)C)cc3)C[C@@]21C | -27.4% | –
Cc1ccc(C)c(S(=O)(=O)NC(CC(C)C)C(=O)O)c1 (centres undefined) | 2.73% | –
COc1ccc(CC(=O)Nc2cccc(/C(C)=N/NC(=O)c3cccc([N+](=O)[O-])c3)c2)cc1 | – | 1.58 µM (active)
COc1cccc(NC(=S)NN2CCN(C)CC2)c1 | -10.9% | –
FC(F)(F)c1nnc(-c2ccccc2)nc1Sc1ccccc1 | – | 7.08 µM (active)
CC(=O)NCCNc1cc(-c2ccccc2C(F)(F)F)ncn1 | -3.9% [at 2.29 µM] | –
COc1ccccc1NC(=O)CCN1C(=O)C2CC=C(Cl)CC2C1=O (centres undefined) | 19.4% | –
Cc1cc(C)c(S(=O)(=O)N2CCCCC2)c(C)c1N(C)S(=O)(=O)c1ccccc1 | – | 2 µM (active)
CN(C)Cc1cc(Cl)c(O)c(CN(C)C)c1 | -9.61% [at 11.4 µM] | –
COC(=O)N1CCC2(CC1)CCN(c1ccncc1)CC2 | 14.6% | –
NC1(C(=O)O)C[C@H](C(=O)O)[C@H](C(=O)O)C1 (some centres undefined) | – | 6.31 µM (active)
Cc1cccc(NC(=O)CSc2nnc(-c3ccco3)c(-c3ccco3)n2)c1C | – | 1.78 µM (active)
Nc1nc(Br)c2ccccc2c1-c1ccc(F)cc1 | -33.3% | –
C1CCc2c(nc3nnnn3c2NC2CCCC2)C1 | -36.8% | –
COC(=O)N1CCC2(CCCN(Cc3ccccc3)C2)CC1 | 0.0487% | –
